Assay results reported in PubChem BioAssay (NCI).
Compounds without any hit were thinned out: in the full panel of roughly 83,000, 20% have a hit.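 A percent growth of 40 corresponds to 60% growth inhibition; 0 means no net growth; -100 means all cells died. Active threshold: below 10.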 Calls of active or inactive are those of the source.

Tests used:
Experiment in all cases: NCI-60 one-dose screen, 48 h (100 = growth as untreated, 0 = no growth, -100 = all killed)
Details in all cases: 10 µM unless noted
[1] = test system: NCI-H23 lung
[2] = test system: NCI-H226 lung
[3] = test system: NCI-H322M lung
[4] = test system: HOP-62 NSCLC
[5] = test system: NCI-H460 lung
[6] = test system: HOP-92 NSCLC
[7] = test system: NCI-H522 lung
[8] = test system: A549/ATCC NSCLC
[9] = test system: 786-0 renal
[10] = test system: COLO 205 colon

Measured: growth

COc1ccc(-c2nc3ccc(C(=O)NN4C(=O)c5ccc([N+](=O)[O-])cc5C4=O)cc3[nH]2)cc1
inactive: [1] 98% | [2] 79.9% | [3] 96.1% | [4] 91.8% | [5] 100% | [6] 81% | [7] 88.6% | [8] 93% | [9] 87.7% | [10] 105%

CCCCOc1ccc(NC(=O)c2sc3nc(C)ccc3c2N)cc1
inactive: [2] 10.2% | [3] 40.3% | [4] 21.9% | [7] 17.3% | [10] 80.4%
active: [1] -69.5% | [5] 7.45% | [6] -37.2% | [8] 0.0895% | [9] -78.5%

NS(=O)(=O)c1ccc(N=Nc2c(O)n(CC(=O)Nc3ccccc3Cl)c3ccccc23)cc1
inactive: [1] 30% | [3] 29.2% | [4] 17.6% | [5] 14.5% | [6] 33.7% | [7] 51.8% | [8] 18.5% | [9] 11.9%
active: [2] -1.16% | [10] -19.1%

N#Cc1cnn(C(=O)c2ccccc2Br)c1NC(=O)c1ccc(Br)cc1Cl
inactive: [1] 104% | [2] 99.2% | [3] 100% | [4] 97.9% | [5] 105% | [6] 111% | [7] 102% | [8] 93.9% | [9] 95.8% | [10] 102%

NS(=O)(=O)c1ccc(-n2cc(-c3cccc(NC(=O)c4ccc(Cl)c(C(F)(F)F)c4)c3)nn2)cc1
inactive: [2] 10% | [3] 33.4% | [5] 18.1% | [7] 45.8% | [9] 22.5%
active: [1] -4.59% | [4] 3.02% | [6] -5.36% | [8] 4.33% | [10] 2.2%

COc1ccc(-c2cc(C(=O)NCc3ccccc3)nn2-c2ccc(S(C)(=O)=O)cc2)cc1OC
inactive: [1] 105% | [2] 98.5% | [3] 122% | [4] 99.7% | [5] 108% | [6] 73% | [7] 87.4% | [8] 93.8% | [9] 98.6% | [10] 116%

COc1ccc([C@H](C)Nc2nc(Cl)nc3ccccc23)cc1
active: [7] -0.556%
inactive: [1] 23.2% | [2] 58.9% | [3] 86% | [4] 43.6% | [5] 60.8% | [6] 46.1% | [8] 70.2% | [9] 84.8% | [10] 90.3%

Cc1ccccc1[C@H]1C(C(=O)c2ccc(Cl)cc2)C2(N[C@@H]1c1ccccc1)C(=O)Nc1ccccc12 (stereo not given in full)
inactive: [3] 16.6%
active: [1] -52% | [2] -55.2% | [4] -48.2% | [5] -45.5% | [6] -50.4% | [7] -48.1% | [8] -21.7% | [9] -41.5% | [10] -74.5%

CN1CCN(/C(=N\c2sc(-c3ccccc3)nc2-c2ccccc2)c2ccccc2)CC1
inactive: [1] 104% | [2] 96.4% | [3] 82.8% | [4] 97.1% | [5] 42.6% | [6] 80.2% | [7] 87.3% | [8] 76.9% | [9] 78.7% | [10] 42%

CC1=C(C(=O)OCc2ccccc2)C(c2c(O)cc(O)cc2O)n2c(nc3ccccc32)N1 (stereo not given)
inactive: [1] 65.9% | [2] 62.2% | [3] 94.1% | [4] 47.8% | [5] 29.6% | [6] 83.1% | [8] 56.7% | [9] 49.4% | [10] 63.5%
active: [7] 1.19%

CC1=C(C(=O)c2ccccc2)C(c2cccc(Cl)c2Cl)n2c(nc3ccccc32)N1 (stereo not given)
active: [2] 7.18%
inactive: [1] 63% | [3] 72% | [4] 14.9% | [5] 60.9% | [6] 18% | [7] 49.9% | [8] 53.4% | [9] 37.9% | [10] 82.3%

C[C@H]1CN(C(=O)c2ccc3c(NNC(=O)c4ccncn4)nc4cc(F)c(F)cc4n23)CCN1
inactive: [1] 37.5% | [3] 32.2% | [4] 18.7% | [6] 65.4% | [7] 67.9% | [8] 19.4%
active: [2] 6.31% | [5] 6.66% | [9] -14.4% | [10] 9.98%

N#Cc1ccc(C(=O)Nn2c(N)cc3ccccc3c2=O)cc1
inactive: [1] 93.8% | [2] 84.4% | [3] 94.7% | [4] 99.3% | [5] 80.3% | [6] 88.2% | [7] 95% | [8] 94.4% | [9] 98.3% | [10] 112%

N#Cc1c(-c2ccccc2Cl)cc(-c2c[nH]c3ccccc23)[nH]c1=O
inactive: [1] 69.9% | [2] 64.3% | [3] 72.9% | [4] 67.2% | [5] 65.9% | [6] 44.9% | [7] 70.8% | [8] 77.5% | [9] 68.8% | [10] 114%

CCN(CC)c1ccnc(CNCCSC(c2ccccc2)(c2ccccc2)c2ccc(C)cc2)c1
active: [1] -78.7% | [2] -73.3% | [3] -10.4% | [4] -89.5% | [5] -79.6% | [6] -83.9% | [7] -80.3% | [8] -86.8% | [9] -93.1% | [10] -76.6%

N#Cc1c(-c2cccnc2)cc(-c2ccc3ccccc3c2)[nH]c1=O
inactive: [1] 77% | [2] 81.9% | [3] 90.1% | [4] 91.8% | [5] 83.7% | [6] 78.5% | [7] 66.2% | [8] 85.1% | [9] 11.9% | [10] 115%

COCOc1cc2oc(C(=O)N[C@@H](Cc3ccccc3)C(O)C(=O)NCc3ccccc3)c(C)c(=O)c2cc1OCOC (stereo not given in full)
inactive: [1] 59.2% | [3] 97.7% | [4] 71.9% | [6] 14.4% | [7] 86.9% | [8] 58.9% | [9] 14.5% | [10] 109%
active: [2] -11.8% | [5] 9.45%

NS(=O)(=O)c1ccc(-n2cc(-c3cccc(NC(=O)c4cc(Cl)cc(Cl)c4)c3)nn2)cc1
inactive: [1] 41.2% | [2] 105% | [3] 68.8% | [4] 51.2% | [5] 43.7% | [6] 98.4% | [7] 75.5% | [8] 27.1% | [9] 79.9% | [10] 76.4%

CN1CCN(c2ccc(C(=O)/C=C/c3cc(C(F)(F)F)cc(C(F)(F)F)c3)cc2)CC1
active: [1] -66.2% | [2] -42.9% | [3] -81.7% | [4] -74.9% | [5] -40.8% | [6] -55.2% | [7] -69.6% | [8] -87.8% | [9] -97.9% | [10] -83.4%

CN(C)CCOc1ccc(C(=O)C2[C@H](c3ccc(Cl)cc3)[C@@H](c3ccccc3)NC23C(=O)Nc2ccccc23)cc1 (stereo not given in full)
inactive: [1] 79.6% | [2] 72% | [3] 82.5% | [4] 84.2% | [6] 21.4% | [7] 89.6% | [8] 48.1% | [9] 40.8%
active: [5] 9.91% | [10] -63.2%

CCCCCCCCc1ccc(C(=O)Nc2cccc(P(=O)(O)O)c2)cc1
inactive: [1] 96.7% | [2] 97.4% | [3] 103% | [4] 111% | [5] 107% | [6] 114% | [7] 112% | [8] 99.9% | [9] 104% | [10] 113%

Cn1cc(-c2nc(N)nnc2-c2c[nH]c3ccc(F)cc23)c2cccnc21
inactive: [1] 35.2% | [2] 38% | [3] 56.2% | [4] 20% | [5] 11.6% | [6] 46.5% | [7] 36.6% | [8] 43.8% | [9] 52.5% | [10] 53.5%

O=c1[nH]c2ccccc2cc1CSc1cccc(Nc2nccc(-c3ccc4ccccc4c3)n2)c1
inactive: [1] 91.6% | [2] 80.7% | [3] 106% | [4] 95.3% | [5] 98.8% | [6] 117% | [7] 79% | [8] 83.6% | [9] 75.2% | [10] 102%

COc1ccc2[nH]c(O)c(N=NC(=O)COc3ccc(NC(=O)Nc4ccccc4)cc3)c2c1
active: [4] -6% | [6] -9.25% | [9] 8.04%
inactive: [1] 20.2% | [2] 26.7% | [3] 37.2% | [5] 48.7% | [7] 21.1% | [8] 47.5% | [10] 53.6%

CC(/C=C1\SC(=S)N(CCCC(=O)NC(CC(C)C)C(=O)O)C1=O)=C\c1ccccc1 (stereo not given)
inactive: [1] 96.5% | [2] 91.1% | [3] 92.8% | [4] 110% | [5] 99.8% | [7] 84.2% | [8] 89.8% | [9] 93.4% | [10] 124%
active: [6] 7.81%

C=Cn1cc(C(=O)O)c(=O)c2cc(F)c(N3CCN(c4nccc(-c5nccs5)n4)CC3)cc21
active: [1] -60.5% | [2] -20.5% | [3] -14.5% | [4] -34.4% | [5] 9.63% | [6] -32.7% | [7] -76.6% | [8] -34.3% | [9] -22.3% | [10] -61.5%

COc1ccc(C(=O)/C=C/c2cc3c(cc2Br)OCO3)cc1S(N)(=O)=O
inactive: [2] 13.5% | [6] 15.4%
active: [1] -31.1% | [3] 6.66% | [4] -38.4% | [5] -0.316% | [7] -46.3% | [8] 0.453% | [9] -40.4% | [10] -69%
